PubChem BioAssay (Tox21)
A number with no mark means an inactive call. The call rests on the fitted dose curve; in most records, active means well fitted curve in the direction sought with a large enough effect in the repeat runs; inconclusive means weak or mixed curves; inactive means flat fitted curve, though single readings scatter.

Experiment: qHTS assay to test for compound auto fluorescence at 535 nm (green) in HEK293 cells (AID 720680)
Conditions: green autofluorescence 485/535 nm; series mostly up to 91.3 µM; fluorescence, % of fluorescein: at the top concentration
From the text: U.S. Tox21 Program National Center for Advancing Translational Sciences [NCATS] NIH Chemical Genomics Center [NCGC] U.S. Environmental Protection Agency [EPA] National Institutes of Environmental Health Sciences [NIEHS] National Toxicology Program [NTP] U.S. Food and Drug Administration [FDA] Tox21 Assay Overview: Compound auto fluorescence often interferes with screening of the compound library against various biological targets and signaling pathways. Some of these compounds may have fluorophoric properties. Such properties may interfere with the assay outputs resulting in false positives and/or negatives. To decrease such complications and ensure the compound activities are relevant in terms of biological response, the Tox21 10K compound library was screened for auto fluorescence. From the fluorophores used as reporter signals in our screening assays, the auto fluorescence equivalencies of compounds against three fluorophores have been evaluated: Triamterene, Fluorescein and Rose Bengal sodium for blue, green and red fluorescence, respectively. The fluorescence intensities were measured using Excitation/Emission wavelengths at 405/460nm, 485/535nm and 540/590nm for blue, green and red labels, respectively. This assay includes the green fluorescence data.
Tox21 Assay Protocol Summary: 2,000 HEK293 cells in 5 uL of culture medium containing 10% dialyzed FBS per well were dispensed into black wall/clear bottom 1536-well plates using a Multidrop Combi Dispenser (Thermo Scientific). The assay plates were incubated for 4-5 hr at 37C to allow cell attachment to the well bottom, followed by the transfer of 23 nL compound or DMSO vehicle by a pintool work station (Kalypsys, San Diego, CA). After the assay plates were incubated overnight at 37C and 5% CO2, fluorescence intensities in the assay plates were measured by an Envision (PerkinElmer, Shelton, CT) plate reader using three labels for measuring blue, green and red fluorescence at […] 460, 535 and 590nm respectively.
On the % scale 0 is the no-effect control and ±100 the full control effect.

Row | SMILES | fluorescence, % of fluorescein
1 | NS(=O)(=O)c1ccccc1OC(F)(F)F | 0.103%
2 | COc1ccc(/C=N/NC(=O)c2ccncc2)cc1OC | -0.0079% [at 46 µM]
3 | CC(=O)OCCCc1ccccc1 | -0.0202%
4 | O=C1OC(=O)c2ccccc21 | -0.229%
5 | NCCc1ccn[nH]1 | -0.0168% [at 18.6 µM]
6 | NC(=O)NNC(N)=O | -0.0122%
7 | CC(C)=CC(C)(C)C | -0.0092%
8 | NS(=O)(=O)c1ccc(Cl)c(S(N)(=O)=O)c1 | -0.0455% [at 46 µM]
9 | CN=C(NC#N)NCCSCc1csc(N=C(N)N)n1 | -0.0187% [at 46 µM]
10 | Cc1cccc(Nc2ccncc2S(=O)(=O)NC(=O)NC(C)C)c1 | -0.12% [at 18.6 µM]
11 | Nc1ccc(S(=O)(=O)Nc2ccccn2)cc1 | 0.0233% [at 18.6 µM]
12 | O=C(Nc1cccc(C2=NCCN2)c1)Nc1cccc(C2=NCCN2)c1 | -0.152% [at 46 µM]
13 | CCOC(=O)C(C)(C)C | -0.119%
14 | Cc1ccccc1C(=O)N1CC/C(=N\OS(=O)(=O)O)c2ccc(Cl)cc21 | 0.01% [at 46 µM]
15 | CCN(CCO)c1cccc(C)c1 | 0.0133%
16 | Cc1c(C(C)C)c(=O)n(-c2ccccc2)n1C | 0.0718% [at 46 µM]
17 | CCCC(C)CC (stereo not given) | 0.108%
18 | C[N+](C)(C)CC(O)CCl (stereo not given) | -0.213%
19 | CC(C)SCc1ccco1 | -0.0625% [at 46 µM]
20 | CCCOCCOCCOCCO | 0.0101%

Row | SMILES | fluorescence, % of fluorescein
21 | CC(=O)OC(C)c1ccccc1 (stereo not given) | -0.0099%
22 | CC(C)C(=O)c1ccccc1 | -0.0387%
23 | CC(C)COC(=O)CC(C(=O)OCC(C)C)S(=O)(=O)O (stereo not given) | -0.0409%
24 | N#CCCOCCOCCC#N | -0.0875%
25 | O=C1OC(=O)c2cc(Oc3ccc4c(c3)C(=O)OC4=O)ccc21 | 0.0312%
26 | O=C(O)CCNC(=O)c1ccccc1 | -0.0988% [at 46 µM]
27 | CCC(=O)OCCC(C)CCC=C(C)C (stereo not given) | -0.243%
28 | CCCCOC(=O)C(C)OC(=O)CCC (stereo not given) | -0.174%
29 | CC(C)(CO)[C@@H](O)C(=O)NCCCO | 0.103% [at 46 µM]
30 | CC(CC(=O)O)CC(C)(C)C (stereo not given) | -0.0028%
31 | Cc1ccc2c(c1)c1c3n2CCNC3CCC1 (stereo not given) | 0.0751% [at 46 µM]
32 | CCCCOC(=O)C(=O)OCCCC | 0.0077%
33 | COc1ccc(NS(=O)(=O)c2ccc(N)cc2)nn1 | -0.0152% [at 18.6 µM]
34 | Nc1cc(C(=O)O)ccc1Cl | 0.0373%
35 | CCOC(=O)CCCCCCCCC(=O)OCC | 0.115%
36 | CC(=O)Nc1ncc([N+](=O)[O-])s1 | -0.0851% [at 46 µM]
37 | C[CH2][Ge]([Cl])([CH2]C)[CH2]C | 0.0083% [at 95.7 µM]
38 | CCC1COC(=O)O1 (stereo not given) | 0.0099%
39 | NC(Cc1c[nH]c2ccccc12)C(=O)O (stereo not given) | 0.047% [at 46 µM]
40 | C=C(C)[C@@H]1CC[C@@H](C)C[C@@H]1O | 0.0357%
